Assay outcomes: PubChem BioAssay, The Scripps Research Institute Molecular Screening Center
The list is not random: actives were taken first. Their share in the collection is about 2.3%.
CHRM1 agonist = human M1 muscarinic receptor agonists, primary screen, Fluo-8 calcium fluorescence, CHO-K1 cells, HTS. activation, % at 3 µM. CHO-K1 hM1, agonist mode; 0% DMSO, 100% acetylcholine EC100. Muscarinic acetylcholine receptor M1 (Homo sapiens), P11229. AID 588814, 2011. 360,000 tested, 0.33% active;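 active means activation above the run's mean compound activation plus 3 SD, cut at about 16% in these data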;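 further: peak over basal fluorescence ratio within a 140 s kinetic read after compound addition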
Target sequence (P11229 whole entry, looked up): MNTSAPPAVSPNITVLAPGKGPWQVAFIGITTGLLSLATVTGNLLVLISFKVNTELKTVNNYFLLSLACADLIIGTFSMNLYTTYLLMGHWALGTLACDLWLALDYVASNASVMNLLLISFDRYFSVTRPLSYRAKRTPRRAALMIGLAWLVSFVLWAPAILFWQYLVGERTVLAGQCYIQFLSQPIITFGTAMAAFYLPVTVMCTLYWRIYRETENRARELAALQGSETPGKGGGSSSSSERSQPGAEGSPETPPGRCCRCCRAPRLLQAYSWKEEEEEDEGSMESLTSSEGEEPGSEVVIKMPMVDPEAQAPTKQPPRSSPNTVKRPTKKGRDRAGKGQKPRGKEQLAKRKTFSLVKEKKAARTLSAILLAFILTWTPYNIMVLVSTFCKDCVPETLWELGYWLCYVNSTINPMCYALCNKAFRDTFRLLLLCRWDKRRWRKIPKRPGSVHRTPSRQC
M1 antag = human M1 muscarinic receptor antagonists, primary screen, CHO-K1 cells, Fluo-8 calcium fluorescence, 1536-well; Muscarinic acetylcholine receptor M1 (Homo sapiens), P11229; CHO-K1 hM1, ACh EC80 antagonist; inhibition, % at 3 µM; 360,000 tested, 1.3% active;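 active means percent inhibition above its own plate's cutoff, namely the mean of that plate's compound wells plus 3 SD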;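 further: peak over basal fluorescence ratio during 140 s after agonist addition; 0% = ACh EC80 plus DMSO and 100% = DMSO alone without agonist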
M1 ag parental = counter-screen for M1 agonists: effect in parental CHO-K1 cells; Fluo-8 calcium fluorescence; scaled to maximal ATP response, vehicle zero; activation, % at 3 µM; 360,000 tested, 0.48% active; AID 602248, 2012; in the data active means activation above about 15%;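 further: untransfected CHO-K1 host cells lacking M1 receptor as counterscreen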
CHO-K1 Ca antag = M1 antagonist counterscreen hit in parental CHO-K1 cells. ATP-induced calcium, Fluo-8 fluorescence. inhibition, % at 3 µM. 360,000 tested, 0.6% active. AID 602250;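 active means inhibition above a per-plate cutoff, the plate's mean sample inhibition plus 3 SD, cut at about 24% in these data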;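 further: 0% = DMSO plus EC80 ATP and 100% = DMSO alone without ATP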
CHO-K1 Ca PAM = nonselective calcium activators in parental CHO-K1 cells, primary screen, counter-screen for M1 PAM project, cell-based, Fluo-8 calcium fluorescence, full deck, 1536-well; 360,000 tested, 0.02% active; activation, % at 3 µM; ATP EC20; 0% at ATP EC20, 100% at ATP max;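 active means activation above the run cutoff, the mean activation of all test compounds plus 3 SD, cut at about 40% in these data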;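 further: peak over basal fluorescence ratio in a 140 s read after ATP addition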
M1 PAM = human M1 muscarinic receptor positive allosteric modulators, primary screen, CHO-K1 cells, Fluo-8 calcium fluorescence, 1536-well; Muscarinic acetylcholine receptor M1 (Homo sapiens), P11229; CHO-K1 hM1, ACh EC20; 0% = ACh EC20, 100% = maximal ACh; activation, % at 3 µM; 360,000 tested, 0.088% active; in the data active means activation above about 19%, passing the limit was not always enough
An asterisk follows results filed as active.

How did Cc1ncc(CN2CCCC(CCC(=O)NCc3ccc(F)c(F)c3)C2)s1 (stereo not drawn) do in these assays?
CHRM1 agonist: -13; M1 antag: -2; M1 ag parental: 0; CHO-K1 Ca antag: 1; CHO-K1 Ca PAM: 8; M1 PAM: -3

What do the screens show for `CC[C@@H](C(=O)[C@@H](C)[C@@H](O)[C@H](C)CCc1ccc(C)c(O)c1C(=O)O)[C@H]1O[C@](CC)([C@H]2CC[C@](O)(CC)[C@H](C)O2)C[C@@H]1C`?
CHRM1 agonist: 61*; M1 antag: -6; M1 ag parental: 26*; CHO-K1 Ca antag: 10; CHO-K1 Ca PAM: -1; M1 PAM: -19

How did Cc1nn(-c2ccc(NC(=O)c3ccncc3)cc2)c(C)c1Cl do in these assays?
CHRM1 agonist: 2; M1 antag: 32*; M1 ag parental: 13; CHO-K1 Ca antag: 9; CHO-K1 Ca PAM: -5; M1 PAM: -20

What do the screens show for `CCOC(=O)N1CCC(NC(=O)C2CCCN(Cc3nc(-c4cccc(Cl)c4)oc3C)C2)CC1` (stereo not drawn)?
CHRM1 agonist: -4; M1 antag: 37*; M1 ag parental: 10; CHO-K1 Ca antag: 30*; CHO-K1 Ca PAM: 0; M1 PAM: -21

Results for CC(=O)Nc1sc2c(c1C(c1ccccc1Cl)N1CCN(CCO)CC1)CCCC2 (stereo not drawn) ?
CHRM1 agonist: -8; M1 antag: 45*; M1 ag parental: 1; CHO-K1 Ca antag: 2; CHO-K1 Ca PAM: 14; M1 PAM: -26

How did CCOC(=O)C1CCCN(C(=O)c2[nH]c(C(F)(F)F)nc2-c2ccccc2)C1 (stereo not drawn) do in these assays?
CHRM1 agonist: 17*; M1 antag: -9; M1 ag parental: 0; CHO-K1 Ca antag: 0; CHO-K1 Ca PAM: -8; M1 PAM: -10

Results for Cc1cc(S(=O)(=O)Nc2ccc(C(=O)NCC(c3ccccc3)N(C)C)cc2)ccc1F (stereo not drawn) ?
CHRM1 agonist: -5; M1 antag: 13; M1 ag parental: 2; CHO-K1 Ca antag: 6; CHO-K1 Ca PAM: -3; M1 PAM: -8

What do the screens show for `CCC(=O)c1ccc(OC(=O)c2ccc(Br)o2)cc1`?
CHRM1 agonist: 81*; M1 antag: 11; M1 ag parental: 43*; CHO-K1 Ca antag: 0; CHO-K1 Ca PAM: 0; M1 PAM: -12

How did Cc1nc([N+](=O)[O-])c(N2CCN(C)CC2)n1Cc1ccccc1 do in these assays?
CHRM1 agonist: -7; M1 antag: 40*; M1 ag parental: 0; CHO-K1 Ca antag: 11; CHO-K1 Ca PAM: -5; M1 PAM: -21

What do the screens show for `CCCCNc1c(-c2ccc(OC)c(SC3CCCCC3)c2)nc2ccc(C)cn12`?
CHRM1 agonist: 1; M1 antag: 49*; M1 ag parental: 8; CHO-K1 Ca antag: 33*; CHO-K1 Ca PAM: -18; M1 PAM: -16

What do the screens show for `Nc1ccc(C(=O)OCc2nc3ccccc3s2)cc1`?
CHRM1 agonist: -5; M1 antag: -5; M1 ag parental: 1; CHO-K1 Ca antag: -12; CHO-K1 Ca PAM: -3; M1 PAM: 6

Results for CS(=O)(=O)N(CC(=O)NC1CCCC1)c1ccc2c(c1)OCCO2 ?
CHRM1 agonist: -2; M1 antag: 35*; M1 ag parental: 0; CHO-K1 Ca antag: 16; CHO-K1 Ca PAM: -6; M1 PAM: -21

Results for COc1ccc(NC(=O)Cn2ncn3nc(-c4ccc(OC)cc4)cc3c2=O)cc1 ?
CHRM1 agonist: 0; M1 antag: -8; M1 ag parental: 1; CHO-K1 Ca antag: -7; CHO-K1 Ca PAM: 24; M1 PAM: 7

How did COc1ccc(Cc2nnc(NC(=O)CSc3ccc(C)cc3)s2)cc1OC do in these assays?
CHRM1 agonist: 61*; M1 antag: -7; M1 ag parental: 49*; CHO-K1 Ca antag: -22; CHO-K1 Ca PAM: 42*; M1 PAM: 15

What do the screens show for `CCn1nc(C)c(CN2CCCC(CO)(Cc3ccccc3)C2)c1C` (stereo not drawn)?
CHRM1 agonist: -8; M1 antag: -8; M1 ag parental: 0; CHO-K1 Ca antag: -12; CHO-K1 Ca PAM: 11; M1 PAM: 2

Results for Cc1ccc(NS(=O)(=O)c2ccc3c(c2)NC(=O)CCS3)c(C)c1 ?
CHRM1 agonist: 3; M1 antag: 12; M1 ag parental: 10; CHO-K1 Ca antag: -6; CHO-K1 Ca PAM: -4; M1 PAM: -6

What do the screens show for `Cc1noc(C(=O)Nc2ccc(F)c(Cl)c2)c1Cl`?
CHRM1 agonist: -7; M1 antag: 83*; M1 ag parental: 3; CHO-K1 Ca antag: -20; CHO-K1 Ca PAM: 1; M1 PAM: -30

What do the screens show for `CCc1[nH]nc(C(=O)N2CCCC(N3CCN(c4ccccc4C)CC3)C2)c1C` (stereo not drawn)?
CHRM1 agonist: -4; M1 antag: 9; M1 ag parental: 2; CHO-K1 Ca antag: -1; CHO-K1 Ca PAM: 12; M1 PAM: -2

How did COc1ccccc1NC(=O)COC(=O)C1CC2CCCC(C1)C2=O (stereo not drawn) do in these assays?
CHRM1 agonist: -1; M1 antag: -10; M1 ag parental: 1; CHO-K1 Ca antag: 9; CHO-K1 Ca PAM: -5; M1 PAM: 6

Results for Cc1cc(C)c(C(=O)Nc2ccc(Br)c(C(F)(F)F)c2)c(C)c1 ?
CHRM1 agonist: -12; M1 antag: 65*; M1 ag parental: 6; CHO-K1 Ca antag: 8; CHO-K1 Ca PAM: 10; M1 PAM: -27

What do the screens show for `Fc1ccccc1CN1CCCCCCC1`?
CHRM1 agonist: -12; M1 antag: 5; M1 ag parental: 0; CHO-K1 Ca antag: -16; CHO-K1 Ca PAM: 2; M1 PAM: -5

Results for CCN1CCN(c2ncnc3c2c(-c2ccccc2)cn3-c2ccc(F)cc2)CC1 ?
CHRM1 agonist: -5; M1 antag: -6; M1 ag parental: 0; CHO-K1 Ca antag: -12; CHO-K1 Ca PAM: 3; M1 PAM: 5

How did O=C(NCc1ccco1)c1ccc2c(c1)N(Cc1ccccc1)C(=O)CS2 do in these assays?
CHRM1 agonist: -13; M1 antag: 24; M1 ag parental: 1; CHO-K1 Ca antag: -22; CHO-K1 Ca PAM: -7; M1 PAM: -28

How did CCn1c(SCC(=O)NCc2ccc3c(c2)OCO3)nnc1-c1cccs1 do in these assays?
CHRM1 agonist: -6; M1 antag: -10; M1 ag parental: 0; CHO-K1 Ca antag: -7; CHO-K1 Ca PAM: 29; M1 PAM: 7
